Test results as given in article PMC5700166.
Numbering of substitutions follows the chain as printed.

Columns and labels:
Assay in all cases: protein-binding microarray (PBM); PBM: ~300 nM protein, 6 mM HEPES pH 7.8, 80 mM KCl, 0.5 mM EDTA, 0.5 mM EGTA, 6% glycerol, 35 ng/ul poly-dIdC, 1% milk, 1 h, room temperature; Ap Aiptasia and Nv Nematostella (sea anemones) / Co Capsaspora / Aq Amphimedon (sponge) / Dm Drosophila / Hu human; RHD is the Rel homology domain; high values mean tight binding
Settings in all cases: dsDNA, one strand shown
GST-Ap-NF-kB RHD = molecular target: T1, GST-Ap-NF-kB RHD (Exaiptasia pallida (Aiptasia), UniProt A0A913YAJ5 2-422)
T1 sequence: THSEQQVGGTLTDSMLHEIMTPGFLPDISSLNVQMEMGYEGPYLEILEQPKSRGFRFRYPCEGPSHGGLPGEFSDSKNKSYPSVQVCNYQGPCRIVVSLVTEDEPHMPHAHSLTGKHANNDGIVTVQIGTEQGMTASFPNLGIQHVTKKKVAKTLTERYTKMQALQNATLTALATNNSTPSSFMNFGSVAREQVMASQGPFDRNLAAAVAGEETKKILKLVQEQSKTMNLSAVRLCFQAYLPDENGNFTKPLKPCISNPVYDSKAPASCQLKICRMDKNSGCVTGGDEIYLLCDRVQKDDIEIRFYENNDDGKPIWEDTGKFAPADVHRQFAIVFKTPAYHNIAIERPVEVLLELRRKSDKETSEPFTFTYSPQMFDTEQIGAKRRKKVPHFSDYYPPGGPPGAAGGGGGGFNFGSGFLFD

[1] = molecular target: T2, GST-Nv-NF-kB (Cys allele) (Nematostella vectensis, UniProt E5G601 2-411)
T2 sequence: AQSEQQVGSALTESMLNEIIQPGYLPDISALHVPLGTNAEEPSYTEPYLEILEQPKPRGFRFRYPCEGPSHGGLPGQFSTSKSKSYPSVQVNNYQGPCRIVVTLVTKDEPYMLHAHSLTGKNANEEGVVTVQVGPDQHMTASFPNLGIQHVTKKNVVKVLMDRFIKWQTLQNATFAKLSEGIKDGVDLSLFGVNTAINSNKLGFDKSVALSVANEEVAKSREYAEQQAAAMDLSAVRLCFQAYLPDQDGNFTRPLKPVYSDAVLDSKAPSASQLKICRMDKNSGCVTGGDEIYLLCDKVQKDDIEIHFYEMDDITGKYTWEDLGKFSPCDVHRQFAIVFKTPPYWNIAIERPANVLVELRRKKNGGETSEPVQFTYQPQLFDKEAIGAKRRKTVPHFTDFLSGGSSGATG

[2] = molecular target: T3, GST-Nv-NF-kB (Ser allele) (Nematostella vectensis, UniProt A7UNT2 2-411)
T3 sequence: T2 sequence with Q21R, C66S, S207N, E215Q, V217A, E225K, A268E, D399E

GST-Co-NF-kB = molecular target: T4, GST-Co-NF-kB (Capsaspora owczarzaki, UniProt F1ARL5 200-546)
T4 sequence: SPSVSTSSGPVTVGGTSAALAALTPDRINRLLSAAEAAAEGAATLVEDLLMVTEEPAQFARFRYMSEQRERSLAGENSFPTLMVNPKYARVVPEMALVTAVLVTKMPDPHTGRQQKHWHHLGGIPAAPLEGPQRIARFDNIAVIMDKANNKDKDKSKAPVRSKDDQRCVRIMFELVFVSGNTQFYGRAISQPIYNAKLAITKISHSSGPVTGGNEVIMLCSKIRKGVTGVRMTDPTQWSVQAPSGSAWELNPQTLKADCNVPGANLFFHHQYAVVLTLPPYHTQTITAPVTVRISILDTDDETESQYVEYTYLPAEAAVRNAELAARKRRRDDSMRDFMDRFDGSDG

GST-Dm-Relish = molecular target: T5, GST-Dm-Relish (Drosophila melanogaster, UniProt Q94527 99-473)
T5 sequence: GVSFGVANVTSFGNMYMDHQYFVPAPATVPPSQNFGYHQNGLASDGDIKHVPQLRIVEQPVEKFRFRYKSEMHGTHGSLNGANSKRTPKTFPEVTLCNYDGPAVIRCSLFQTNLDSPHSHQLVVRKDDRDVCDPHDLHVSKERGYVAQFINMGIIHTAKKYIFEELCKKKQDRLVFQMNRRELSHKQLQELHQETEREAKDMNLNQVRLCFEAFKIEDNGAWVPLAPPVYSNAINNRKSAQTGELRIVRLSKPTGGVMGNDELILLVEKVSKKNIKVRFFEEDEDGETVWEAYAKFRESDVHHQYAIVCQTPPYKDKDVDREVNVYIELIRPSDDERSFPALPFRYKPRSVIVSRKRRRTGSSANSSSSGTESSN

GST-Aq-NF-kB = molecular target: T6, GST-Aq-NF-kB (Amphimedon queenslandica, UniProt A9Y5G7 2-389)
T6 sequence: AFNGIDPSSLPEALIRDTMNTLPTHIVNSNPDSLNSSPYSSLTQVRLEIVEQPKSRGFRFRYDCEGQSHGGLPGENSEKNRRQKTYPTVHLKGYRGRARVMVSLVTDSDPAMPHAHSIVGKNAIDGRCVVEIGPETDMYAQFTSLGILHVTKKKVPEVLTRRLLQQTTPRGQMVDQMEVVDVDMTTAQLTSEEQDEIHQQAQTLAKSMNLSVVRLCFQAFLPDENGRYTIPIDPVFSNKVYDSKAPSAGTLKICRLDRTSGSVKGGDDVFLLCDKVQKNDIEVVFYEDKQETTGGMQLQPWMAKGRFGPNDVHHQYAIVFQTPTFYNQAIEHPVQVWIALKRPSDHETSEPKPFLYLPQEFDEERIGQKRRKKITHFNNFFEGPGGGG

GST-Hu-p50 = GST-Hu-p50 (Homo sapiens, UniProt P19838 7-356)
Chain of GST-Hu-p50 (P19838 7-356): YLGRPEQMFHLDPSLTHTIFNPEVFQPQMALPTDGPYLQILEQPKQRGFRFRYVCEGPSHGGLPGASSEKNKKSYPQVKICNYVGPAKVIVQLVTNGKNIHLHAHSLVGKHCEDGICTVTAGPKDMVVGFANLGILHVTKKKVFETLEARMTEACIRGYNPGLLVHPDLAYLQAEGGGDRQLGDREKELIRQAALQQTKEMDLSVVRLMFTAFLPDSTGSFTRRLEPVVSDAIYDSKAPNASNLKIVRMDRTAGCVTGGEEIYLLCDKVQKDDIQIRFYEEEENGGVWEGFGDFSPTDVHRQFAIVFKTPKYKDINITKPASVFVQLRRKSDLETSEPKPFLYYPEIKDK

| Sequence | binding signal (GST-Ap-NF-kB RHD) | binding signal [1] | binding signal [2] | binding signal (GST-Co-NF-kB) | binding signal (GST-Dm-Relish) | binding signal (GST-Aq-NF-kB) | binding signal (GST-Hu-p50) |
| --- | --- | --- | --- | --- | --- | --- | --- |
| CCGATTAACATCACAAACTCCCCTGATGTTAATCGGGTCTTGATTCGCTTGACGCTGCTG | 7.26 z-score | 5.84 z-score | 7.23 z-score | 4.83 z-score | 5.81 z-score | 5.35 z-score | 5.66 z-score |
| CCGATTAACATCAAAATACCCCGTGATGTTAATCGGGTCTTGATTCGCTTGACGCTGCTG | 6.29 z-score | 5.39 z-score | 5.69 z-score | 5.77 z-score | 5.44 z-score | 5.69 z-score | 5.49 z-score |
| CCGATTAACATCAAGGGGACTTCTGATGTTAATCGGGTCTTGATTCGCTTGACGCTGCTG | 7.92 z-score | 7.59 z-score | 7.54 z-score | 2.41 z-score | 7.45 z-score | 6.14 z-score | 6.74 z-score |
| CCGATTAACATCAAGGGGGGTATTGATGTTAATCGGGTCTTGATTCGCTTGACGCTGCTG | 6 z-score | 4.4 z-score | 3.99 z-score | 4.22 z-score | 5.14 z-score | 5.2 z-score | 4.8 z-score |
| CCGATTAACATCAAGGGGAAAATTGATGTTAATCGGGTCTTGATTCGCTTGACGCTGCTG | 7.28 z-score | 8.8 z-score | 11.5 z-score | 8.77 z-score | 4.19 z-score | 7.23 z-score | 6.72 z-score |
| CCGATTAACATCACGGGAAAATCTGATGTTAATCGGGTCTTGATTCGCTTGACGCTGCTG | 3.98 z-score | 5.79 z-score | 6.4 z-score | 5.43 z-score | 2.07 z-score | 5.16 z-score | 3.87 z-score |
| CCGATTAACATCACAAAAGCCCCTGATGTTAATCGGGTCTTGATTCGCTTGACGCTGCTG | 6.25 z-score | 8.09 z-score | 7.4 z-score | 1.08 z-score | 6.85 z-score | 7.27 z-score | 6.34 z-score |
| CCGATTAACATCAGATTTACCCCTGATGTTAATCGGGTCTTGATTCGCTTGACGCTGCTG | 3.07 z-score | 2.72 z-score | 3.18 z-score | 6.39 z-score | 2.13 z-score | 3.62 z-score | 3.46 z-score |
| CCGATTAACATCAAACATTCCCCTGATGTTAATCGGGTCTTGATTCGCTTGACGCTGCTG | 6.81 z-score | 9.14 z-score | 9.23 z-score | 7.01 z-score | 4.9 z-score | 6.75 z-score | 5.95 z-score |
| CCGATTAACATCAAACATCCCCTTGATGTTAATCGGGTCTTGATTCGCTTGACGCTGCTG | 6.4 z-score | 7.13 z-score | 7.29 z-score | 2.37 z-score | 6.75 z-score | 6.17 z-score | 5.4 z-score |
| CCGATTAACATCATGGGGGGTAATGATGTTAATCGGGTCTTGATTCGCTTGACGCTGCTG | 3.64 z-score | 3.18 z-score | 2.78 z-score | 5.06 z-score | 2.79 z-score | 3.56 z-score | 3.21 z-score |
| CCGATTAACATCAGGGGAAGACCTGATGTTAATCGGGTCTTGATTCGCTTGACGCTGCTG | 5.91 z-score | 7.98 z-score | 6.51 z-score | 5.23 z-score | 8.75 z-score | 7.72 z-score | 4.98 z-score |
